# Experimental data taken from PubChem BioAssay.
# Activity calls are given as the source filed them. Unless noted, the rule behind the calls is not given here.
# Experiments:
# [1] = tested on: Wnt5a (protein binding on small-molecule microarray); experiment: small molecules binding Wnt5a protein – biophysical, small-molecule microarray, 635/667 nm fluorescence, primary screen (AID 1142); conditions: 635 nm fluorescence, higher = more signal;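 note: fluorescence read at 667 nm with signal to noise per printed feature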
# [2] = ATP-based viability of Huh7 replicon cells – cell-based, CellTiter-Glo luminescence, basal, 48 h, cytotoxicity control for HCV replication inhibitor project, primary screen (AID 1143); conditions: higher = more signal, called active from +8 up or from −8 down;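 note: Huh7 hepatoma cells carrying a hepatitis C replication reporter with no stimulus; test concentration not given here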
# [3] = Pseudomonas biofilm growth suppression – PAO1 strain, BacTiter-Glo luminescence, LB-PBS, primary screen (AID 1144); conditions: P. aeruginosa PAO1 biofilm, 12 h, higher = more signal
# [4] = basal CRE-LacZ reporter activity in PC12 – cell-based, unstimulated, primary screen (AID 1145); conditions: no forskolin, luminescence, 4.5 h, higher = more signal, called active from +8 up or from −8 down
# [5] = forskolin-driven CRE-LacZ activity in PC12 – cell-based, CRE-LacZ reporter, forskolin-stimulated, primary screen (AID 1146); conditions: luminescence, 4.5 h, higher = more signal, called active from +8 up or from −8 down;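 note: PC12 cells with 6xCRE LacZ reporter stimulated by forskolin 10 µM; beta-galactosidase reporter signal reflecting CREB driven transcription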
# [6] = target: Streptavidin (Streptomyces avidinii) (UniProt P22629); experiment: compounds binding control protein streptavidin – biophysical, small-molecule microarray, 635/667 nm fluorescence, artefact control for SMM compound annotation, primary screen (AID 1147); conditions: higher = more signal;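 note: signal reflects streptavidin binding to arrayed compounds as a control protein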
# Streptavidin (Streptomyces avidinii), sequence (P22629 whole entry, looked up): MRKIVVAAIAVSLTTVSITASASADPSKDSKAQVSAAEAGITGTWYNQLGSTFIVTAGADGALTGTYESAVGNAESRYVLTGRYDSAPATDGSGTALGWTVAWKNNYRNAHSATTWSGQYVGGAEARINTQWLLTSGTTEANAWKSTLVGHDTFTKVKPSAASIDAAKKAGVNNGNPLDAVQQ
# [7] = probe aInhba binding on compound microarray – biochemical, small-molecule microarray, 635/667 nm fluorescence, primary screen (AID 1148); conditions: higher = more signal;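 note: score merges 667nm spot fluorescence with signal-to-noise for antibody binding to printed compounds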
# Torsin-1A (Homo sapiens) [8] = target: Torsin-1A (Homo sapiens) (UniProt O14656); experiment: TOR1A wild-type binding on microarray – cell lysate, small-molecule microarray, lysate, 635/667 nm, primary screen (AID 1149); conditions: COS7 hTOR1A-WT lysate, 635 nm fluorescence, higher = more signal
# Torsin-1A (Homo sapiens), sequence (O14656 whole entry, looked up): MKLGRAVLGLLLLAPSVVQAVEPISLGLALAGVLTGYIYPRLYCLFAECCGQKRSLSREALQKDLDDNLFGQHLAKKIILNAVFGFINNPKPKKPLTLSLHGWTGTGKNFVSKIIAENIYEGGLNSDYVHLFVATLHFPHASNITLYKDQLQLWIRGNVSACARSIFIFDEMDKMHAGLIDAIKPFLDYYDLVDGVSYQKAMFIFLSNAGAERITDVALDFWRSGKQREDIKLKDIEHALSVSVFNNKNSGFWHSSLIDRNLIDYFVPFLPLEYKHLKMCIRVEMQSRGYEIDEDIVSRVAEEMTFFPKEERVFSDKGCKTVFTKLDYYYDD
# Torsin-1A (Homo sapiens) [9] = target: Torsin-1A (Homo sapiens) (UniProt O14656); experiment: torsin A mutant lysate binding on microarrays – cell lysate, small-molecule microarray, COS7 lysate, 635/667 nm fluorescence, primary screen (AID 1150); conditions: COS7 hTOR1A mutant lysate, 635 nm fluorescence, higher = more signal;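 note: score pools 667 nm emission and signal to noise measuring lysate protein binding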
# [10] = tested on: Sonic hedgehog protein (Shh); experiment: Sonic hedgehog microarray binding compounds – biochemical, small-molecule microarray, 635/667 nm fluorescence, primary screen (AID 1151); conditions: 635 nm fluorescence, higher = more signal;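 note: Shh protein binding to compounds spotted on small-molecule microarray slides; score combines spot fluorescence intensity with signal-to-noise across triplicate slides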
# [11] = optical density shifts of acrAB sulA E. coli – strain DRC41, OD650, 48 h, E. coli filamentation inducer project, primary screen (AID 1152); conditions: higher = more signal, called active from +8 up or from −8 down;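 note: E. coli MC1000 strain DRC41 lacking acrAB efflux pump and sulA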
# [12] = probe aLefty1 binding on compound microarray – biochemical, small-molecule microarray, 635/667 nm fluorescence, primary screen (AID 1153); conditions: higher = more signal;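 note: score merges spot fluorescence with signal-to-noise ratio from the scanned slide images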
# [13] = plasmodial surface anion channel blockers, osmotic lysis – cell-based, P. falciparum Indochina, OD700, 1 h, primary screen (AID 1154); conditions: P. falciparum Indochina infected RBC osmotic lysis, higher = more signal, called active from +8 up or from −8 down
# [14] = plasmodial surface anion channel blockers, osmotic lysis – cell-based, P. falciparum Indochina, OD700, 2 h, primary screen (AID 1155);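 note: lysis reports solute entry through the parasite surface anion channel PSAC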; conditions: P. falciparum Indochina infected erythrocytes, higher = more signal, called active from +8 up or from −8 down
# [15] = changes in parasitized red cell lysis, either direction – P. falciparum Indochina, OD700, 3 h, PSAC antagonist project, primary screen (AID 1156); conditions: P. falciparum-infected erythrocytes, osmotic lysis, higher = more signal, called active from +8 up or from −8 down
# [16] = plasmodial surface anion channel blockers, osmotic lysis – cell-based, P. falciparum Indochina, OD700, 18 h, primary screen (AID 1157); conditions: P. falciparum Indochina infected erythrocytes, osmotic lysis OD700, 18 h; higher = more signal, called active from +8 up or from −8 down
# [17] = S6 kinase pathway phospho-S6 level changes – cell-based, A549, cytoblot, luminescence, serum-stimulated, primary screen (AID 1158); conditions: 5 h, higher = more signal;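 note: serum-stimulated A549 lung adenocarcinoma cells; signal is phosphorylated S6 detected by cytoblot immunostaining with HRP secondary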
# [18] = target: NADPH oxidase 2 (Homo sapiens) (UniProt P04839); experiment: compounds shifting NOX2 Amplex Red fluorescence – cell-based, HEK293-NOX2, PMA-stimulated, NOX inhibitor project, primary screen (AID 1159); conditions: 45 min, higher = more signal, called active from +8 up or from −8 down; note: test concentration not given here
# NADPH oxidase 2 (Homo sapiens), sequence (P04839 whole entry, looked up): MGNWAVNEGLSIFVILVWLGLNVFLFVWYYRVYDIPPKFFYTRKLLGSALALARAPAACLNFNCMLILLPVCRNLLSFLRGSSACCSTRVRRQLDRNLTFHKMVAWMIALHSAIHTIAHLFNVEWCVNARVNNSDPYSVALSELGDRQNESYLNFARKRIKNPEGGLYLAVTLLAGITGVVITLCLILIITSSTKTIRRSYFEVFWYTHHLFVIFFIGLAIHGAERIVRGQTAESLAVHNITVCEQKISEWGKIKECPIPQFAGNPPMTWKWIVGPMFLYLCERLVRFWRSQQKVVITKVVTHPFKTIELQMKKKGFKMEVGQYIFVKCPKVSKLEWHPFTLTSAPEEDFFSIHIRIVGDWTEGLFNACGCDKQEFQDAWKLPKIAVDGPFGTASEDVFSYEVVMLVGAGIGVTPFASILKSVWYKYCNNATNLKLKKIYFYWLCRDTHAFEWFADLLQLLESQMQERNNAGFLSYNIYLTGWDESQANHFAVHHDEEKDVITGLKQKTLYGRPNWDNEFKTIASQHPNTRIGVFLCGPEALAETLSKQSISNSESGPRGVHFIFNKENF
# [19] = target: NADPH oxidase 4 (Homo sapiens) (UniProt Q9NPH5); experiment: compounds shifting NOX4 Amplex Red fluorescence – cell-based, HEK293-NOX4, tetracycline-induced, NOX inhibitor project, primary screen (AID 1160); conditions: HEK293-NOX4, Amplex Red H2O2 fluorescence, 45 min; higher = more signal, called active from +8 up or from −8 down
# NADPH oxidase 4 (Homo sapiens), sequence (Q9NPH5 whole entry, looked up): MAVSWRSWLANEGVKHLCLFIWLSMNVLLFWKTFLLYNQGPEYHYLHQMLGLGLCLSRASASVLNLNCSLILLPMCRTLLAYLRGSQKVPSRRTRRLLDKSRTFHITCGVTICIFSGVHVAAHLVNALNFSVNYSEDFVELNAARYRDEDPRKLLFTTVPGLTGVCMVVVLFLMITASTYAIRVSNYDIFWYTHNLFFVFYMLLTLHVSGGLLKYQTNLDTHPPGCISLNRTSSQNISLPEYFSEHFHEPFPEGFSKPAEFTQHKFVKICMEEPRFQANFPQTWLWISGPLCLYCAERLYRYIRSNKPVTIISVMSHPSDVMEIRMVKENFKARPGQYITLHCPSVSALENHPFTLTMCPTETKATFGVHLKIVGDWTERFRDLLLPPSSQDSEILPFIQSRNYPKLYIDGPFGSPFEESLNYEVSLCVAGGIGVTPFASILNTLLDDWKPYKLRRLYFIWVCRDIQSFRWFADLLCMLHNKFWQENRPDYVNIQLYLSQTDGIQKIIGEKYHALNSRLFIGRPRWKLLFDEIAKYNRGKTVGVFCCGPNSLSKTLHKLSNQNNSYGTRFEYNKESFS
# [20] = target: NADPH oxidase 5 (Homo sapiens) (UniProt Q96PH1); experiment: compounds shifting NOX5 Amplex Red fluorescence – cell-based, HEK293-NOX5, NOX inhibitor project, primary screen (AID 1161); conditions: HEK293-NOX5, ionomycin, 45 min, higher = more signal
# NADPH oxidase 5 (Homo sapiens), sequence (Q96PH1 whole entry, looked up): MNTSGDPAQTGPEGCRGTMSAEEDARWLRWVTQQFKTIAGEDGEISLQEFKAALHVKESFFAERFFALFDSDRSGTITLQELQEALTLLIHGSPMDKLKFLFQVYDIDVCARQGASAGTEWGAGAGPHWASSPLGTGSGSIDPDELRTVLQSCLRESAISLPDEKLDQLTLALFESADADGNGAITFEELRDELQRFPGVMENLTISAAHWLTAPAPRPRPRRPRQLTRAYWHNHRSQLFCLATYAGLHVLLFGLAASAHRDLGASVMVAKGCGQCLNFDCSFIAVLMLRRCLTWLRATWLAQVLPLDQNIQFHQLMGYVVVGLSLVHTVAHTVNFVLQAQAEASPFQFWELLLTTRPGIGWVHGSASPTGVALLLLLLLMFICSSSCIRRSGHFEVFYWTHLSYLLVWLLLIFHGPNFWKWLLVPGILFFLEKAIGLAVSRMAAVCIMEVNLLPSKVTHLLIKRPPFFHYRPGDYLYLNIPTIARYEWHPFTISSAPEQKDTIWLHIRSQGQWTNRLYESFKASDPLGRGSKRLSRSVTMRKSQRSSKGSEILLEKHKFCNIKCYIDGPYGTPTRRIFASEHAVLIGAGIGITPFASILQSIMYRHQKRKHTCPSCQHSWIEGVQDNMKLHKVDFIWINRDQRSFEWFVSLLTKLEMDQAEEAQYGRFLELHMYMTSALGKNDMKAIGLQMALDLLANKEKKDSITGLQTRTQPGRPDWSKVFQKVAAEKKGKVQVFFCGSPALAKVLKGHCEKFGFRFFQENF
Compound,composite z-score [1],z-score [2],z-score [3],z-score [4],z-score [5],composite z-score [6],composite z-score [7],composite z-score (Torsin-1A (Homo sapiens) [8]),composite z-score (Torsin-1A (Homo sapiens) [9]),composite z-score [10],z-score [11],composite z-score [12],z-score [13],z-score [14],z-score [15],z-score [16],z-score [17],z-score [18],z-score [19],z-score [20]
CN(C)CCCNC(=O)[C@@]1(C)c2ccccc2C(=O)N(Cc2ccccc2)[C@H]1c1ccc(CO)cc1,0.0404,-1.97 (inactive),0.329 (inactive),0.389 (inactive),0.261 (inactive),-0.324,-0.176,-0.334,-0.365,0.498,-0.074 (inactive),-0.146,2.17 (inactive),0.426 (inactive),1.32 (inactive),0.377 (inactive),-0.142,0.42 (inactive),-1.25 (inactive),0.6
COC(=O)C(CC#Cc1ccc2c(c1)[C@]1(C(=O)N2)[C@H](c2ccccc2OCCO)N2[C@H](c3ccccc3)[C@H](c3ccccc3)OC(=O)[C@H]2[C@@H]1C(=O)NC[C@H](O)c1ccccc1)C(=O)OC,0.572,-3.75 (inactive),-1.26 (inactive),-0.168 (inactive),0.717 (inactive),0.0979,-0.199,0.951,0.68,1.22,0.345 (inactive),0.964,2.45 (inactive),1.18 (inactive),0.984 (inactive),0.957 (inactive),1.54,1.63 (inactive),1.03 (inactive),1.34
O=C1N(Cc2ccccc2)Cc2ccccc2[C@@H]2OC(c3ccc(OCCCO)cc3)=N[C@]12CCS(=O)(=O)c1ccccc1,0.534,-2.33 (inactive),0.245 (inactive),3.78 (inactive),-0.832 (inactive),0.379,0.0742,0.529,0.489,1.42,-0.715 (inactive),0.547,21.2 (active),4.09 (inactive),2.99 (inactive),0.492 (inactive),0.0549,-0.146 (inactive),1.23 (inactive),1.03
O=C1O[C@@H](c2ccccc2)[C@@H](c2ccccc2)N2[C@@H](c3ccc(O)cc3)[C@]3(C(=O)Nc4ccc(C#CC5=CCCCC5)cc43)[C@@H](C(=O)NC[C@H](O)c3ccccc3)[C@H]12,0.361,-3.48 (inactive),-1.16 (inactive),-0.0246 (inactive),-0.199 (inactive),0.212,0.0833,0.675,0.677,1.48,1.22 (inactive),0.15,0.622 (inactive),0.347 (inactive),-0.853 (inactive),0.933 (inactive),0.0825,1.22 (inactive),0.53 (inactive),0.909
Cc1ccc(S[C@]2(C(=O)NCC(F)(F)F)CC(=O)N(Cc3ccccc3C(F)(F)F)[C@@H]2c2ccc(CO)cc2I)cc1,-0.0722,-1.26 (inactive),-0.235 (inactive),-0.671 (inactive),0.622 (inactive),-0.619,-0.024,-2.42,-1.67,-0.402,0.637 (inactive),-0.135,3.79 (inactive),0.853 (inactive),1.1 (inactive),0.205 (inactive),-0.142,2.28 (inactive),-1.06 (inactive),1.94
COCCOC(=O)N1C(=O)[C@@]2(c3ccccc31)[C@H](C(=O)N1CCN(c3ncccn3)CC1)[C@H]1C(=O)O[C@H](c3ccccc3)[C@H](c3ccccc3)N1[C@@H]2c1ccc(O)cc1,0.135,-2.65 (inactive),0.0365 (inactive),0.631 (inactive),-0.484 (inactive),0.284,-0.41,-0.396,-0.35,1.07,0.81 (inactive),0.0661,1.78 (inactive),0.672 (inactive),0.481 (inactive),0.261 (inactive),0.0481,1.25 (inactive),-0.0154 (inactive),2.19
CN1C(=O)C2C=CC(C(O)c3cccc4ccccc34)N(N3CCCCC3)C2C1=O (stereo not given),0.156,0.64 (inactive),0.32 (inactive),-0.136 (inactive),0.0556 (inactive),1.85,0.0582,0.613,0.781,0.169,-1.57 (inactive),-0.0798,0.669 (inactive),0.958 (inactive),-0.284 (inactive),0.878 (inactive),-1.32,-0.671 (inactive),-1.97 (inactive),-0.766
COCCOC(=O)N1C(=O)[C@@]2(c3cc(C#Cc4ccc(OC)cc4)ccc31)[C@H](C(=O)Nc1nc3ccccc3s1)[C@H]1C(=O)O[C@H](c3ccccc3)[C@H](c3ccccc3)N1[C@@H]2c1ccc(OCCO)cc1,0.755,-1.12 (inactive),0.133 (inactive),0.757 (inactive),0.442 (inactive),1.12,0.246,-0.129,0.337,1.84,-0.221 (inactive),0.0524,6.99 (inactive),3.22 (inactive),1.26 (inactive),2.25 (inactive),-0.45,2.03 (inactive),-1.07 (inactive),0.518
COC(=O)[C@H](Cc1ccccc1)N1CC(/C=C/C2CC2)=C[C@H]1[C@H](O)Cc1ccccc1,-0.0412,-2.83 (inactive),0.954 (inactive),2.1 (inactive),18.9 (active),0.626,-0.0523,0.211,0.188,0.593,-0.555 (inactive),-0.012,1.74 (inactive),0.714 (inactive),-0.377 (inactive),0.5 (inactive),0.184,-4.7 (inactive),-0.819 (inactive),-0.607
